Results filed as inconclusive are left out. Where a call stands in place of a potency, no number is given. Values without a mark were called inactive. The source made the active and inactive calls. Calls come from the whole dose curve; as a rule, active = well fitted cell-killing curve with a large enough effect; inconclusive = small, poorly fitted or top-dose-only effect, or another doubt; inactive = flat fitted curve, though single readings scatter.
Experiment: Vero cells viability counterscreen for qRT-PCR qHTS assay of selected Zika virus inhibitors
Conditions: CellTiter-Glo ATP luminescence, 24 h; series mostly up to 41.8 µM
Text: Assay Submitters (PI): Avindra Nath, Ph.D., National Institute of Neurological Disorders and Stroke (NINDS), Bethesda, MD Radhakrishnan Padmanabhan, Ph.D., Georgetown University (GU), Washington D.C. Zika Virus causes congenital defects, including microcephaly and is associated with Guillain-Barre syndrome, eningoencephalitis and myelitis in infected adult. […] Using a target-based approach, we hope to establish a screening paradigm to uncover novel, cell-active NS2B-NS3 protease (Zika Virus) specific inhibitors from NCATS' collection of small molecules using qHTS. […] Four assay panel was created to identify potential Zika Virus inhibitors. Namely, (1) GU unlinked NS2B-NS3 AMC tagged protease qHTS, (2) GU unlinked NS2B-NS3 Rhodamine tagged protease qHTS, (3) NINDS linked NS2B-NS3 AMC tagged protease qHTS, (4) NINDS linked NS2B-NS3 Rhodamine tagged protease qHTS. Inhibitors of the Zika virus primary screens are confirmed using qRT-PCR secondary assays, mCherry orthogonal assay, and Vero cells viability counterscreen. Cytotoxic compounds identified in the Vero cell viability counterscreen were excluded from the list of potential Zika virus inhibitors. Early Translation Branch (ETB) National Center for Advancing Translational Sciences (NCATS), Rockville, MD National Institute of Health (NIH), Bethesda, Maryland
Vero Cell Viability Assay: Vero cell cytotoxicity was determined using a luminescent readout with CellTiter Glo reagent (Promega, Madison, WI), which is based on measuring the ATP content within cells. Briefly, 4 uL of Vero cells at 2.5 x 10^5 cells/mL in DMEM containing 4% FBS were dispensed into 1536-well solid bottom tissue treated white plate using a Multidrop Combi dispenser (Thermo Scientific). Plates were incubated at 37 degrees C, 95% humidity, and 5% CO2 overnight to allow for cell attachment. Compounds were dissolved in DMSO at different concentrations and transferred via pintool (Wako Automation), for a final concentration of 57 uM - 0.029 uM. Plates were again incubated for 24 hours, followed by a 2 uL addition of CellTiter Glo. Finally, plates were incubated for 30 minutes at 37 degrees C and 5% CO2 before being read on a ViewLux (Perkin Elmer) for luminescence.
In the case of `Cc1ccn(-c2ccc(-c3ncco3)cc2)c(=O)c1-c1ccc2nc(N)ncc2c1`, the Potency is reported as “inactive”. In the case of `CC(=O)Nc1ccc([C@H](C)C(=O)Nc2ncc(C(C)C)s2)cc1`, the Potency is reported as 2.82 µM (active). For `Oc1cccc(-c2c3nc(c(-c4cccc(O)c4)c4ccc([nH]4)c(-c4cccc(O)c4)c4nc(c(-c5cccc(O)c5)c5ccc2[nH]5)CC4)C=C3)c1`, the Potency was “inactive”. In the case of `Cc1ccc2c(=O)c3ccccc3n(CCCN)c2c1C`, the Potency is reported as “inactive”. For `CC(C)(C)Sc1c(CC(C)(C)C(=O)O)n(Cc2ccc(Cl)cc2)c2ccc(OCc3ccc4ccccc4n3)cc12`, the Potency was “inactive”. For `O=C(O)c1c(Sc2ccccc2)c2cc(Cl)ccc2n1Cc1ccc(Cl)cc1`, the Potency was “inactive”. For `Cc1ccn(-c2cc(Cl)ccc2[C@@H](Oc2cc(-c3ccc(C[C@H](N)C(=O)O)cc3)nc(N)n2)C(F)(F)F)n1`, the Potency was “inactive”. In the case of `O=C(O)c1cccc(-c2ccc(-c3cn(C(=O)N4CCCCC4Cc4ccccc4)nn3)cc2)c1` (stereo not given), the Potency is reported as “inactive”. For `COc1ccc(NS(=O)(=O)c2ccc(NS(=O)(=O)c3ccc4c(c3)OCCO4)cc2)cc1`, the Potency was “inactive”. In the case of `CC(C)c1ccc2c(c1)c(SC(C)(C)C)c(CC(C)(C)C(=O)O)n2Cc1ccc(Cl)cc1`, the Potency is reported as 15.8 µM (active). For `CCCCCCCOc1cc2c(cc1/C(C)=C/c1ccc(C(=O)O)cc1)C(C)(C)CCS2(=O)=O`, the Potency was “inactive”. With `COc1ccccc1-c1cccc(-c2c(O)c3cc(C#N)c(Cl)cc3[nH]c2=O)c1` the Potency was “inactive”. In the case of `COc1ccc(-c2ccccc2)cc1NS(=O)(=O)c1cc(Cl)cc(Cl)c1O`, the Potency is reported as “inactive”. With `O=C(O)Cn1nnc(-c2cc(N3CCC(Oc4cc(F)ccc4Br)CC3)no2)n1` the Potency was “inactive”. For `O=C(O)c1ccc(-n2nc(-c3ccccc3O)nc2-c2ccccc2O)cc1`, the Potency was “inactive”. In the case of `N#CC1(c2cccc(C(=O)Nc3cc(Oc4ccc5nc(NC(=O)C6CC6)sc5n4)ccc3F)c2Cl)CC1`, the Potency is reported as “inactive”. With `Oc1cc2ccccc2c2ccccc12` the Potency was 11.2 µM (active). In the case of `Cc1ccc2[nH]c(=O)c(C3=NN(C(=O)CCC(=O)O)C(c4ccc(Br)cc4)C3)c(-c3ccccc3)c2c1` (stereo not given), the Potency is reported as “inactive”. In the case of `N#CC(c1ccnc(OCc2ccc(CN3CCOCC3)cc2)n1)c1nc2ccccc2s1` (stereo not given), the Potency is reported as “inactive”. With `O=C(Nc1cc(C(F)(F)F)cc(C(F)(F)F)c1)c1cc(Cl)ccc1O` the Potency was “inactive”. In the case of `COc1cc(/C=C/c2ccccc2)c(C(=O)O)c(O)c1CC=C(C)C`, the Potency is reported as “inactive”. In the case of `O=C(Nc1ccc(Oc2ccc(Cl)cc2)c(Cl)c1)c1cc(I)cc(I)c1O`, the Potency is reported as “inactive”. For `COc1cc(C(=O)NS(=O)(=O)c2ccccc2C)ccc1Cc1cn(C)c2ccc(NC(=O)OC3CCCC3)cc12`, the Potency was “inactive”. In the case of `CN(C)[C@@H]1C(=O)C(C(N)=O)=C(O)[C@@]2(O)C(=O)C3=C(O)c4c(O)ccc(Cl)c4[C@@H](O)[C@H]3C[C@@H]12`, the Potency is reported as “inactive”. In the case of `CC(C)c1cccc2c(-c3ccccc3)cc(-c3ccc(-c4ccc(C(=O)O)cc4)[nH]3)nc12`, the Potency is reported as 25.1 µM (active). With `COc1cc2c(c(O)c1OC/C=C(\C)CC/C=C(/C)CCC=C(C)C)CN(C(CCC(=O)O)C(=O)O)C2=O` (stereo not given) the Potency was “inactive”. In the case of `C=C1c2cccc(O)c2C(O)=C2C(=O)[C@]3(O)C(O)=C(C(N)=O)C(=O)[C@@H](N(C)C)[C@@H]3[C@@H](O)[C@H]12`, the Potency is reported as “inactive”. For `O=S(=O)(O)c1ccc2cc(N=Nc3cc(S(=O)(=O)O)c4cccnc4c3O)ccc2c1`, the Potency was “inactive”. In the case of `O=C(c1cc(O)c(O)c([N+](=O)[O-])c1)c1ccccc1F`, the Potency is reported as “inactive”. For `CC(=O)O[C@@H]1C[C@]2(C)[C@@]3(CCC4[C@@]5(C)CC[C@H](O[C@@H]6O[C@H](C(=O)O)[C@@H](O)[C@H](O[C@@H]7O[C@H](CO)[C@H](O)[C@H](O)[C@H]7O[C@@H]7O[C@@H](C)[C@H](O)[C@@H](O)[C@H]7O[C@@H]7OC[C@](O)(CO)[C@H]7O)[C@H]6O[C@@H]6O[C@H](CO)[C@H](O)[C@H](O)[C@H]6O)C(C)(C)C5CC[C@]42C)O[C@@H](O)[C@]12C3CC(C)(C)[C@@H](OC(=O)/C=C/c1ccc(O)c(O)c1)[C@@H]2OC(=O)/C=C/c1ccccc1` (stereo not given in full), the activity change, negative = cytotoxicity was 2.61% [at 7.93 µM]. In the case of `O=C(N/N=C/c1ccc(O)c(O)c1)c1cc2ccccc2cc1O`, the Potency is reported as “inactive”. With `C/C(=C\c1ccc(C(=O)O)cc1)c1ccc2c(c1)C(C)(C)CCC2(C)C` the Potency was “inactive”. With `O=C(O)c1ccc(O)c2ncc(N3CCCN(CCc4cccc5ccccc45)CC3)cc12` the Potency was “inactive”. With `O=C(O)c1ccc2c(ccc3nn(-c4ccc(/C=C/c5ccc(-n6nc7ccc8cc(C(=O)O)ccc8c7n6)cc5[S+](=O)([O-])[O-])c([S+](=O)([O-])[O-])c4)nc32)c1` the Potency was “inactive”. For `CCCCCc1ccc(/C=C/C(=O)Nc2cc(Cl)ccc2C(=O)O)cc1`, the Potency was “inactive”. For `CC[C@H](C)[C@H]1O[C@]2(CC[C@@H]1C)C[C@@H]1C[C@@H](C/C=C(\C)[C@@H](O[C@H]3C[C@H](OC)[C@@H](O[C@H]4C[C@H](OC)[C@@H](O)[C@H](C)O4)[C@H](C)O3)[C@@H](C)/C=C/C=C3\CO[C@@H]4[C@H](O)C(C)=C[C@@H](C(=O)O1)[C@]34O)O2`, the Potency was 11.2 µM (active). With `CC1(C)CC[C@]2(C(=O)O)CC[C@]3(C)C(=CCC4[C@@]5(C)C[C@@H](O)[C@H](O)C(C)(C)C5CC[C@]43C)C2C1` (stereo not given in full) the Potency was “inactive”. With `N#CC1C(=O)Nc2scc(-c3ccc(-c4ccccc4O)cc3)c2C1=O` (stereo not given) the Potency was “inactive”. For `CC1(C)CCC(CN2CCN(c3ccc(C(=O)NS(=O)(=O)c4ccc(NCC5CCOCC5)c([N+](=O)[O-])c4)c(Oc4cnc5[nH]ccc5c4)c3)CC2)=C(c2ccc(Cl)cc2)C1`, the Potency was 3.16 µM (active). For `COc1cc(Nc2nc3ccccc3nc2NS(=O)(=O)c2cccc(NC(=O)c3ccc(C)c(OC)c3)c2)cc(OC)c1`, the Potency was “inactive”.
